# Experimental data reported in PMC7819943, “Rice protein-binding microarrays: a tool to detect cis-acting elements near promoter regions in rice”.
# Over roughly 68,000 sequences, “fluorescence intensity (a.u.)” has its median near 9,100; the highest 2% begin near 16,000. The list comes from a sample in which the highest values are over-represented; it also holds similar and randomly drawn sequences.
# Molecular target: OsWRKY34 (Oryza sativa, UniProt Q0JBA9 1-250)
# Assay: protein-binding microarray (RPBM); PBS, 2% BSA, 51.3 ng/ul salmon testes DNA, 50 uM zinc acetate, 200 nM TF, 25 C, 1 h; high values mean tight binding
# Details: protein: recombinant; tags: N-terminal polyhistidine and DsRed monomer fusion (pET32a); label: CyDye5-dUTP incorporated in the synthesized complementary strand; 3' TTTTT single-stranded linker to array surface; dsDNA, one strand shown
# Procedure, shortened: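 Transcription factors, each fused N-terminally to a polyhistidine tag and DsRed, were expressed in E. coli BL21-CodonPlus and purified on Ni–NTA. A custom Agilent array was made double-stranded by primer extension with Cy5-dUTP and blocked with 2% BSA. It was incubated with 200 nM protein in PBS, 2% BSA, salmon testes DNA and 50 µM zinc acetate at 25 °C for 1 h, then washed. The binding signal is per-feature fluorescence intensity (arbitrary units) read on an Axon 4000B scanner.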
# OsWRKY34, sequence (Q0JBA9 entry or part of it): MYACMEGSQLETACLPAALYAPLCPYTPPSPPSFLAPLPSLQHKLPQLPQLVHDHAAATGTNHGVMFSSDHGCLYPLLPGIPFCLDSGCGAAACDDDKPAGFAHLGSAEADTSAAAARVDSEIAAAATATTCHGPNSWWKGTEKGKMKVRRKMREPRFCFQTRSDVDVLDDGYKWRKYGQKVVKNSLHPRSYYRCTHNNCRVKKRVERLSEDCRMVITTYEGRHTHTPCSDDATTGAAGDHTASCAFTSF
row,Sequence,binding signal
1,AATGTGGGAGAAGGGGAGGAGAGAGGGGAGGGGAGGGGACCGGAGTCACCTAGTGCAG,16500 fluorescence intensity (a.u.)
2,GGGGTGAACATTTCTTTCTTTCTGGTATTGTGGTTGAGGGCGGAGTCACCTAGTGCAG,19300 fluorescence intensity (a.u.)
3,CCACCATGGTCTCGCTCATTCTGTTTGCTTCACCTACTCTCGGAGTCACCTAGTGCAG,14500 fluorescence intensity (a.u.)
4,GACCCCTCCGACCGCTACGCCAACCACAACACCGTCTTCTCGGAGTCACCTAGTGCAG,9430 fluorescence intensity (a.u.)
5,GAGTCATAGTAGTGTAGTAGTGGGTCAACTCAGTCAAGTCCGGAGTCACCTAGTGCAG,8290 fluorescence intensity (a.u.)
6,ATTAATTCTGTTTTTTTCAAGTCTCTCTCGCTCTCGCTCCCGGAGTCACCTAGTGCAG,8820 fluorescence intensity (a.u.)
7,CCACCGCCCGCCGTCGTCTCTCTCTCTCTCTCTCTCTCTTCGGAGTCACCTAGTGCAG,9970 fluorescence intensity (a.u.)
8,CCACCAATCCACCACCGCCACGCCACTTCACCCTTGTTTTCGGAGTCACCTAGTGCAG,9810 fluorescence intensity (a.u.)
9,AGTGTTAGTTGACTGTTAGTCAAAGGTTAGTTTTTTTCGTCGGAGTCACCTAGTGCAG,9180 fluorescence intensity (a.u.)
10,TCATCTCACGCTGTTGACTTTCTCTTTTTTTTTCGGGGAGCGGAGTCACCTAGTGCAG,18000 fluorescence intensity (a.u.)
11,CATGTGTTTACTGGGGTGGTTGTTGTAACAAAATTGAGTACGGAGTCACCTAGTGCAG,9360 fluorescence intensity (a.u.)
12,AACATCTGCCTGCTCACTAAAATGATCTACCGGCTTTTTTCGGAGTCACCTAGTGCAG,8620 fluorescence intensity (a.u.)
13,TTCTTCTTGGTGGTGGTGGGGCCTGGAAACTATGTGACTTCGGAGTCACCTAGTGCAG,18200 fluorescence intensity (a.u.)
14,CCACACCACCGTCCCCTCGCTGCCTGCCTCCACCTCACCTCGGAGTCACCTAGTGCAG,8950 fluorescence intensity (a.u.)
15,AATATTTTTTTGAGGTTTTTTGTTGCGTTTAAAATTCAAACGGAGTCACCTAGTGCAG,8110 fluorescence intensity (a.u.)
16,TTATCACAGATTCACAGTCCTTTGCCTTCATAAACACCTCCGGAGTCACCTAGTGCAG,65500 fluorescence intensity (a.u.)
17,CTTCCCATGGCTTTTACTCTCCACTCGAAATCTCGTAACACGGAGTCACCTAGTGCAG,11100 fluorescence intensity (a.u.)
18,TCTCTCTGGGAGGTCTCGCGGAAGGTGGTGGGGTTGGGCCCGGAGTCACCTAGTGCAG,11500 fluorescence intensity (a.u.)
19,GGGTGAGTGCGCGTGCGTTGTGAGTGTTTGTATTGTACTGCGGAGTCACCTAGTGCAG,9790 fluorescence intensity (a.u.)
20,GAGGACGAAGTGGAGGCGGAGGGCAGGTGGGGAGGAGAGCCGGAGTCACCTAGTGCAG,8660 fluorescence intensity (a.u.)
21,CGTGTGACTGTTGCCGTGATGGTTTTGATGTTTGTTTTGGCGGAGTCACCTAGTGCAG,9180 fluorescence intensity (a.u.)

row,Sequence,binding signal
1,AGCTTAACACGCGCCACTTGCCCCTATTTAGCCGCGCCATCGGAGTCACCTAGTGCAG,9920 fluorescence intensity (a.u.)
2,TCCTCTACTGGTTCTACGTCTTCTCATAATCAACCCAAATCGGAGTCACCTAGTGCAG,11700 fluorescence intensity (a.u.)
3,TTTCGATTGATTTTGCCTCCTGAAGCGTTGTCTAGCTTTTCGGAGTCACCTAGTGCAG,8180 fluorescence intensity (a.u.)
4,TTTCATGCGTTCCAAGTTGTCATTACTCCTTTGTACTCTCCGGAGTCACCTAGTGCAG,10700 fluorescence intensity (a.u.)
5,GGGGAGGGAAGGGATGGATCGGATGCGGGTTCGGGCGGTTCGGAGTCACCTAGTGCAG,8910 fluorescence intensity (a.u.)
6,TAGGTCTGCTTCAGAGATGGGGTTAGGGTTAGATTTGTTCCGGAGTCACCTAGTGCAG,14000 fluorescence intensity (a.u.)
7,GCTCCATCTCTCGTCTCGCGCTTCACTCCACATCTGTTTCCGGAGTCACCTAGTGCAG,18300 fluorescence intensity (a.u.)
8,TATATGTAAGCTACTTTTGTCCTATACATAAATTACTTTTCGGAGTCACCTAGTGCAG,8580 fluorescence intensity (a.u.)
9,TCCTCTTGCAAAAAAAACACACACACACACGCACACAACTCGGAGTCACCTAGTGCAG,10200 fluorescence intensity (a.u.)
10,CACACGCTACCCCGACTCGTCGCCTTCGCCTTGCTCGTCTCGGAGTCACCTAGTGCAG,18000 fluorescence intensity (a.u.)
11,CTGCCTCGCTGCCGCCTGCCGTCTCCCCGGGCCCATCTTTCGGAGTCACCTAGTGCAG,8210 fluorescence intensity (a.u.)
12,TAAATGTTTAACGTCGTTGACTTTTTTAAACATGTATGACCGGAGTCACCTAGTGCAG,19200 fluorescence intensity (a.u.)
13,GGTGACTGATAATTATTATTTTCTTTGTTTCACATTATACCGGAGTCACCTAGTGCAG,14200 fluorescence intensity (a.u.)
14,CTCTCTCTGTTTCGGCCTCTCATACTCACTCCTCGGCTTCCGGAGTCACCTAGTGCAG,11100 fluorescence intensity (a.u.)
15,TCCGGAGTCTGCACCCATCTTCCCCACGTGCGCGCCCATCCGGAGTCACCTAGTGCAG,8980 fluorescence intensity (a.u.)
16,TTCACAATGTAAGCCATTCTAGCATTTTCCATATTTATATCGGAGTCACCTAGTGCAG,8240 fluorescence intensity (a.u.)
17,TTGGTTGGTTGGTTTGGTGGGCGGCGGTGCCGGAGGAAGACGGAGTCACCTAGTGCAG,21900 fluorescence intensity (a.u.)
18,GGGGTGTGTGTGCTCGGCTACTCCGGTGGGTCGGGTCTGGCGGAGTCACCTAGTGCAG,12700 fluorescence intensity (a.u.)
19,GCCATCCACTTGTGCTGCCAATTTGCTCAATCCCGACAAGCGGAGTCACCTAGTGCAG,8220 fluorescence intensity (a.u.)
20,GCGCTTCGATTTGGTTTGGTTTGATTCGGTTTGCGAGATGCGGAGTCACCTAGTGCAG,8780 fluorescence intensity (a.u.)
21,TAATGTCCCTATTTTGTTATAGTGTTCCTCCAATAATCTGCGGAGTCACCTAGTGCAG,8290 fluorescence intensity (a.u.)

row,Sequence,binding signal
1,CCTAAATGGTTTTGCTTGGACACTTCTGGTTACCTTGCATCGGAGTCACCTAGTGCAG,11900 fluorescence intensity (a.u.)
2,ATCCCTCTGGTCGTCTCCTACCTCTCGGTTTCTTCACCCTCGGAGTCACCTAGTGCAG,14600 fluorescence intensity (a.u.)
3,TTTTTGTTTTCTCAATTCGCGAATTTAATGCTTTTGTGTACGGAGTCACCTAGTGCAG,9750 fluorescence intensity (a.u.)
4,ACCCACTGATCACGAAATCCACACACTGGCCACATCCAAACGGAGTCACCTAGTGCAG,8340 fluorescence intensity (a.u.)
5,CTCTCCTCCCTATTCTTTTCCTTTCCTCTCCTTTCCTTTCCGGAGTCACCTAGTGCAG,8870 fluorescence intensity (a.u.)
6,GTGATGTTCATGCGACAATGTGTTTCTTCCTGGACATATTCGGAGTCACCTAGTGCAG,8050 fluorescence intensity (a.u.)
7,CCGCCGCCGCTCGCCGCCGCATTGCGTTACTCGAGCTCGCCGGAGTCACCTAGTGCAG,8710 fluorescence intensity (a.u.)
8,ATCCGTGTATTATAGCGTTTCGTAGTAGTATTTTTATGTCCGGAGTCACCTAGTGCAG,9280 fluorescence intensity (a.u.)
9,GTAAACTTATTCTTTGGGCGTTGTTATTATTTGGGGCAATCGGAGTCACCTAGTGCAG,11400 fluorescence intensity (a.u.)
10,ATTTGTGATGTGGATTTGGGGTGTTACTTTGATTTGGGGACGGAGTCACCTAGTGCAG,12900 fluorescence intensity (a.u.)
11,ATTGATATCAAACCGTTTCTTTTGTCATATTCGTCATTTCCGGAGTCACCTAGTGCAG,17700 fluorescence intensity (a.u.)
12,GGAAAAGAACACCGGTCCATTTTGCAACTATTGTGAAGTTCGGAGTCACCTAGTGCAG,8220 fluorescence intensity (a.u.)
13,ATCAATTTATCACCCGCTGACTCATCTTTATTGTATCTGCCGGAGTCACCTAGTGCAG,8420 fluorescence intensity (a.u.)
14,TTTTCTTTTTCAATGTATGATTCTGTTGACTTTTCAGATACGGAGTCACCTAGTGCAG,11600 fluorescence intensity (a.u.)
15,GATCAGAGATGAGGGCGGGCGGGTTGACTGGGAGAGTAGACGGAGTCACCTAGTGCAG,20500 fluorescence intensity (a.u.)
16,CGGCTAGGGACGGGGACGACGCCGGAGTGGGTGGGGAAGGCGGAGTCACCTAGTGCAG,8680 fluorescence intensity (a.u.)
17,GCGTTGTGGGTGTCTTGTGTTGTACTGCGTAATTCTTAAACGGAGTCACCTAGTGCAG,15000 fluorescence intensity (a.u.)
18,CTAACATTCCCTATGCGGAAACACACACATTCATGCACACCGGAGTCACCTAGTGCAG,8860 fluorescence intensity (a.u.)
19,TTCCTAGTACTATCTGCGTTGCGTTGACTGACATGTGGGCCGGAGTCACCTAGTGCAG,17000 fluorescence intensity (a.u.)
20,TCAAAATATTTGACACCGTTGACTTTTTAGGACGTGTTTACGGAGTCACCTAGTGCAG,24900 fluorescence intensity (a.u.)
21,GTGGGGTTGGGTTACGTGGTGGAGCTGAGCCCGGCGGCGCCGGAGTCACCTAGTGCAG,11600 fluorescence intensity (a.u.)

row,Sequence,binding signal
1,CTCGTTGTCGTGCTGCTTGTAATTCATCTAGTTTGTCTACCGGAGTCACCTAGTGCAG,10000 fluorescence intensity (a.u.)
2,ACATAACACCACTTGATACTATTTCTCTTAATTAATTACTCGGAGTCACCTAGTGCAG,9670 fluorescence intensity (a.u.)
3,CGTTTGGCCAAGTATATGACGCCCTAACTTATAAGTTGACCGGAGTCACCTAGTGCAG,8420 fluorescence intensity (a.u.)
4,ACCTTTCTCACTACACGCCATTCCGCTCGCGTCCAATTGTCGGAGTCACCTAGTGCAG,10100 fluorescence intensity (a.u.)
5,CTGGGTGTGGGTGTGGGTCTGGGTCTGGGTGGAAGAGGAACGGAGTCACCTAGTGCAG,21200 fluorescence intensity (a.u.)
6,TTCTCTCTCTATCTCTCATTTATATATTTAATATATTTGTCGGAGTCACCTAGTGCAG,9250 fluorescence intensity (a.u.)
7,AGATAGTGGTGGTGGTCTGTGCATCGTTGACTTGATCATGCGGAGTCACCTAGTGCAG,10900 fluorescence intensity (a.u.)
8,AAATATCAACCACATGCTCCTACTTCTATGGAAATTGATTCGGAGTCACCTAGTGCAG,10400 fluorescence intensity (a.u.)
9,TCATTGACTTTTCGATCAACGTTTGACCATTTGTTTTATTCGGAGTCACCTAGTGCAG,16700 fluorescence intensity (a.u.)
10,CCCCTCGAGTCTGATCCTCCCACTACCAACGTCCACCGGCCGGAGTCACCTAGTGCAG,9210 fluorescence intensity (a.u.)
11,AGAAGGAGAAGGCGGGGAGAGGCGGGGCGGCCACGGGAGACGGAGTCACCTAGTGCAG,12500 fluorescence intensity (a.u.)
12,TCCCAACCCACCGTTCCATTCTCTCGAGCTCACCCCGTCACGGAGTCACCTAGTGCAG,10500 fluorescence intensity (a.u.)
13,ATCCGTTGCCCTCGCTCCTATAACTGCGTTGACATGTCGCCGGAGTCACCTAGTGCAG,9550 fluorescence intensity (a.u.)
14,GTCACTTCTCCTTTTTTTTTGGCATGCAATAGACTTCCTTCGGAGTCACCTAGTGCAG,8780 fluorescence intensity (a.u.)
15,GTGGGGTGGGTGAGCGGGATGCGGGGCTTAGGCGGGGAAGCGGAGTCACCTAGTGCAG,16500 fluorescence intensity (a.u.)
16,TACCACCACTGTTCGTTTCGTTTGTTGGGTTTCGGTCATCCGGAGTCACCTAGTGCAG,8360 fluorescence intensity (a.u.)
17,CAGGATTGCTTGGAGATTCGTGCGGGGACGCGCGGGGTGACGGAGTCACCTAGTGCAG,9720 fluorescence intensity (a.u.)
18,ATGTCACCAAGCGGTATAGGTCTGAATGTATTGATGTGCCCGGAGTCACCTAGTGCAG,9370 fluorescence intensity (a.u.)
19,ATATACATAAGCTTCTCGTGCACACACAAACTAACATAAACGGAGTCACCTAGTGCAG,8610 fluorescence intensity (a.u.)
20,CTTCGTCTCCGCTCCTCTCCGCCGCCTCGTCTCGTCGCCTCGGAGTCACCTAGTGCAG,8430 fluorescence intensity (a.u.)
21,AATGGCTAGCGTATAATCTGTCTTGGAATCACTTTGCTGCCGGAGTCACCTAGTGCAG,8120 fluorescence intensity (a.u.)
